# Results taken from the supplement of paper PMC6897291.
# System: RIVA
# Assay: growth inhibition by drug plus 177Lu-lilotomab satetraxetan (1 - RLU/untreated control) (fraction); higher = stronger inhibition
# Settings: 177Lu-lilotomab satetraxetan 0.5 ug/ml
# Method: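 RIVA (RI-1) ABC-DLBCL cells were pretreated or not for 18 h with 0.5 ug/ml 177Lu-lilotomab satetraxetan (600 MBq/mg), washed and seeded (3000 cells/well) on 384-well plates pre-printed with the Selleck Cambridge Cancer Compound library. Viability was read by RealTime-Glo luminescence on days 3-6 after seeding. Effect = 1 - RLU/mean RLU of the 48 untreated no-drug control wells per plate; Bliss score = (M-E)/(1-Fa).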
Structure (SMILES),"growth inhibition by drug plus 177Lu-lilotomab satetraxetan (10 nM, time (day): 3)","growth inhibition by drug plus 177Lu-lilotomab satetraxetan (10 nM, time (day): 4)","growth inhibition by drug plus 177Lu-lilotomab satetraxetan (10 nM, time (day): 5)","growth inhibition by drug plus 177Lu-lilotomab satetraxetan (10 nM, time (day): 6)","growth inhibition by drug plus 177Lu-lilotomab satetraxetan (100 nM, time (day): 3)","growth inhibition by drug plus 177Lu-lilotomab satetraxetan (100 nM, time (day): 4)","growth inhibition by drug plus 177Lu-lilotomab satetraxetan (100 nM, time (day): 5)","growth inhibition by drug plus 177Lu-lilotomab satetraxetan (100 nM, time (day): 6)"
CC(C)[C@]12O[C@H]1[C@@H]1O[C@]13[C@]1(O[C@H]1C[C@H]1C4=C(CC[C@@]13C)C(=O)OC4)[C@@H]2O [Triptolide],0.648,0.885,0.928,0.948,0.941,0.967,0.979,0.984
CC1=C2C[C@H]3[C@@H](CC=C4C[C@@H](O)CC[C@@]43C)[C@@H]2CC[C@]12O[C@@H]1C[C@H](C)CN[C@H]1[C@H]2C [Cyclopamine],0.301,0.397,0.41,0.418,0.454,0.57,0.559,0.53
Cc1ccccc1-n1c(Cn2cnc3c(N)ncnc32)nc2cccc(C)c2c1=O,0.471,0.529,0.546,0.556,0.375,0.45,0.472,0.479
CC(O)(CS(=O)(=O)c1ccc(F)cc1)C(=O)Nc1ccc(C#N)c(C(F)(F)F)c1 (stereo not given) [Bicalutamide (Casodex)],0.401,0.506,0.542,0.556,0.351,0.443,0.458,0.432
CC(=O)Nc1ccc(OC[C@](C)(O)C(=O)Nc2ccc([N+](=O)[O-])c(C(F)(F)F)c2)cc1 [Andarine (GTX-007)],0.585,0.603,0.615,0.608,0.404,0.5,0.511,0.533
